High-throughput results (PubChem)
Peg3 promoter: reduces Peg3 promoter-driven luciferase expression in HeLa | HeLa PEG-Prom luciferase reporter, luminescence, overnight | inhibition, % at 20 µM | 360,000 tested, 1.7% active;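 active = inhibition of at least 50% at 20 µM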
MITF TRPM1 inh: MITF TRPM1 promoter inhibition in SK-MEL-5 cells | 330,000 tested, 0.83% active | inhibition, % at 12.5 µM | AID 488899 | SK-MEL-5 TRPM1 promoter luciferase, 24 h;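 active = mean inhibition across replicates of 60% or more, whatever share of single replicates reaches that level; inconclusive = some that reach 60%, reason not given; inactive = mean inhibition across replicates below 60%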
KKLEB cytotox: CF airway cell cytotoxicity counter-screen. 360,000 tested, 0.36% active. AID 602141. KKLEB CF airway cells viability, ATPlite luminescence, overnight; active compounds read low; cells stimulated with P. aeruginosa culture filtrate. activity change (cytotoxicity), % at 5 µM;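 active = corrected activity change at or below -50% at 5 µM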
Shn3 3UTR inh: inhibitors of Schnurri-3 3'UTR reporter in osteoblasts | Clone20 osteoblast Shn3 3'UTR firefly luciferase, 24 h | inhibition, % at 12.5 µM | 360,000 tested, 0.52% active | AID 588674;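 active = mean inhibition of at least 75% with every replicate also reaching 75%; inconclusive = mean inhibition at least 75% but some replicate below; inactive = mean inhibition below 75%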;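 also: 0% = median of neutral control wells and 100% = pilot-screen positive control compound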
HIF-2a inh: blocks HIF-2a reporter activity. inhibition, % at 18.8 µM. 360,000 tested, 0.72% active. 786-0 RCC cells HIF-2a reporter, luciferase luminescence, overnight;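 active = inhibition of the luminescence signal of 40% or more relative to plate controls, in a single-dose primary screen at 18.75 µM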
CF NFkB inh: inhibitors of cystic fibrosis induced NF-kB. KKLEB NF-kB-GFP reporter, PAF-induced, GFP fluorescence overnight. inhibition, % at 5 µM. 360,000 tested, 0.86% active;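 active = at least 50% inhibition at 5 µM, scaled per plate between neutral and stimulator controls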;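 also: PAF is a Pseudomonas aeruginosa culture filtrate used as stimulus; plate controls were PAF-stimulated DMSO wells for no effect and unstimulated DMSO wells for full effect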
Starred values were filed as active, the others as inactive; u = inconclusive; x = not tested or not shown. In the library only some 2.8% were active in any assay of this set; here they are far more common.

SMILES | Peg3 promoter | MITF TRPM1 inh | KKLEB cytotox | Shn3 3UTR inh | HIF-2a inh | CF NFkB inh
COc1ccc(-c2cc(C(=O)N(C)CC(=O)Nc3ccccc3C(F)(F)F)c3ccccc3n2)cc1OC | 44 | -1 | -15 | 15 | 0 | -7
Cc1c(Cl)cccc1NC(=O)NCc1cccnc1 | 0 | 2 | 7 | -19 | -26 | -22
Cn1nc(C(F)(F)F)c(-c2ccc(Br)cc2)c1NC(=O)Nc1ccc(F)cc1F | 51* | 9 | -13 | x | 7 | 31
COc1ccc(CCc2nnc(NS(C)(=O)=O)s2)cc1 | 11 | 7 | 11 | 4 | 16 | -14
C#CCOCCOCCOCCNc1nc(N2CCN(C(=O)CCCCCCCCCCNC(=O)[C@H](CCCCN)n3cc(CCO)nn3)CC2)nc(N2CCN(C(=O)CCCCCCCCCCNC(=O)[C@@H]([C@H](C)O)n3cc(C)nn3)CC2)n1 | 29 | 5 | 1 | 10 | -5 | 2
O=C(NC(O)C(=O)c1ccc(F)cc1)c1ccc(F)cc1 (stereo not given) | 4 | 3 | 5 | -5 | 13 | -8
COCCn1c(C)cc(C(=O)COC(=O)c2ccc[nH]c2=O)c1C | 52* | 15 | 2 | 1 | 31 | 11
CCO/C(C)=N/Oc1cncnc1 | -5 | x | 13 | -14 | 6 | -10
Cc1cccc(C(=O)N/N=C/c2cc(Br)c(Br)o2)c1 | -78 | -29 | 4 | -5 | -168 | -1
Clc1ccc(-c2csc3ncnc(Cl)c23)cc1 | 4 | 10 | -14 | 0 | -35 | 25
Cc1ccc(N(CC(=O)N2CCCCCC2)S(C)(=O)=O)c(C)c1 | 3 | x | 15 | -11 | 11 | 6
O=C(Nc1ccc2c(c1)OCO2)c1cnn2c(C(F)(F)F)cc(-c3ccco3)nc12 | 6 | 4 | -34 | 10 | -4 | 42
COc1ccc(N(C)S(=O)(=O)c2cccc(C(=O)OCC(=O)c3c(N)n(C)c(=O)n(C)c3=O)c2)cc1 | 55* | -1 | 14 | 25 | 15 | -19
COc1ccc(-c2sc3ccccc3c2-c2ccc(OCCN(C)C)cc2)cc1 | 101* | 76* | -47 | 51 | 22 | 44
CCCCCCCCCCCCC/C=C/[C@@H](O)[C@@H](N)CO | 55* | 9 | -1 | -29 | 6 | -8
Cc1ccc(NC(=O)C2CCN(S(=O)(=O)c3c(C)noc3/C=C/c3ccco3)CC2)nc1 | 16 | 72* | 8 | 49 | 7 | -8
COc1ccc(N2CCN(C(=O)c3cc(-c4cccs4)nc4ccccc34)CC2)cc1 | 12 | -12 | -9 | 5 | -12 | 21
O=C(CCCN1C(=O)/C(=C\c2ccccc2)SC1=S)Nc1ccc(O)cc1 | 83* | 16 | -10 | -10 | 61* | 10
C(=N\NC1=Nc2cccc3cccc1c23)/c1ccccn1 | -76 | -5 | -26 | 50 | -214 | 51*
CNC(=O)CN(c1ccc(F)cc1)S(=O)(=O)c1cc(C)ccc1OC | 6 | 4 | 3 | -28 | 7 | 0
CCN(CC)CCNC(=O)c1ccc(Cl)c(S(=O)(=O)N2CCCCCC2)c1 | 1 | 3 | 4 | -4 | 9 | -20
O=C1CC(Sc2nnnn2C2CCCCC2)C(=O)N1c1ccccc1 (stereo not given) | 85* | 1 | -4 | 25 | 15 | -6
Cc1cccc(Nc2nc(N)c([N+](=O)[O-])c(N3CCCC(C)C3)n2)c1 (stereo not given) | 55* | 4 | -18 | 37 | -14 | 42
COc1ccccc1-c1cc(C(F)(F)F)nc(N2CCCC2)n1 | 18 | 0 | 1 | 5 | 0 | 2
COCCN(C(=O)Cc1cccs1)C(C(=O)NCc1ccc(OC)cc1)c1ccc(C)cc1 (stereo not given) | 10 | -11 | 19 | -2 | 10 | 1
SMILES | Peg3 promoter | MITF TRPM1 inh | KKLEB cytotox | Shn3 3UTR inh | HIF-2a inh | CF NFkB inh
COc1cccc(OCC(O)CN2CCC(CN3C(=O)c4cccc5cccc(c45)C3=O)CC2)c1 (stereo not given) | 19 | 1 | -4 | 27 | 15 | 7
O=S(=O)(CS(=O)(=O)c1ccccc1)c1ccccc1 | 16 | -4 | 3 | -23 | 10 | -9
CC(C)CN(C(=O)CN(C)C(=O)c1ccco1)c1c(N)n(CC(C)C)c(=O)[nH]c1=O | 2 | -1 | -2 | -1 | 15 | 8
CCn1cc([N+](=O)[O-])c(C(=O)Nc2ccn(C34CC5CC(CC(C5)C3)C4)n2)n1 | 6 | 7 | 9 | 7 | 17 | 9
CCN(CC)Cc1c(O)ccc2occ(C(=O)c3ccc(OC)cc3)c12 | 4 | -2 | 4 | -1 | 29 | -5
CN(C)C(=S)SCC(=O)NC(=O)NC(C)(C)C | 9 | -1 | 1 | 6 | 5 | -1
O=C(CN1CCN(c2ccccc2O)CC1)Nc1cccnc1Cl | -4 | 0 | 4 | 12 | 10 | 8
COc1cc(OC)c2c(-c3cccc(-c4ccc(C(C)=O)cc4)c3)cc(=O)oc2c1 | -12 | 42 | -6 | -4 | 1 | 55*
CC(C)c1ccc(C(=O)N2CCCCC2c2cc(C(=O)NCc3cccnc3)no2)cc1 (stereo not given) | -2 | x | -6 | -7 | 14 | -16
CC1CCc2nc(N)c(C#N)c(-c3ccncc3)c2C1 (stereo not given) | 17 | 2 | -10 | 7 | 20 | -9
COc1ccc(C[C@H]2CN3C(=NC[C@@H]3Cc3ccccc3)N2CCNC(=O)c2ccc(C)c(Br)c2)cc1 | 97* | 31 | -33 | -7 | 2 | 27
COc1cc(CNCCNC(=O)c2nonc2N)ccc1OCc1ccc(Cl)cc1 | 88* | -7 | -5 | 82 | -45 | 11
Cn1nc(C(F)(F)F)c(/C=N/OC(=O)c2ccccc2)c1SCc1ccccc1Cl | 53* | 22 | 3 | 72 | -65 | 27
COc1cc(Nc2ccc(S(N)(=O)=O)cc2)c([N+](=O)[O-])nc1[N+](=O)[O-] | -9 | 13 | 2 | 2 | 17 | 8
C=CCN(C(=O)c1ccc2snnc2c1)c1ccccc1 | 6 | 4 | 6 | 17 | 2 | -3
CN(C)CCCNC(=O)c1ccc(Cl)c(S(=O)(=O)N2CCCCCC2)c1 | 91* | -13 | 2 | 11 | 18 | 1
Cc1c(CN2CCC(CO)(Cc3cccc(C(F)(F)F)c3)CC2)c2ccccc2n1C | 112* | 27 | -19 | -10 | 4 | 32
CN(C)c1nc(N)nc(-c2cccnc2)n1 | 2 | -4 | 15 | -4 | -5 | -3
CC1(c2ccccc2Cl)NC(=O)N(CC(=O)NCc2ccc3c(c2)OCO3)C1=O (stereo not given) | 14 | -8 | -4 | -14 | 6 | 2
OCC1OC(n2cnc3c(NCc4ccccc4O)ncnc32)C(O)C1O (stereo not given) | 71* | 59 | -54* | 77 | -25 | 30
C=CCOC(=O)C1=C(C)N=C2SCCC(=O)N2C1c1cccs1 (stereo not given) | 0 | -1 | -1 | 92* | 6 | -6
